From PubChem BioAssay (EPA / NIEHS)
Activity calls are given as the source filed them. Rule for the calls: active = hit-call score of the fitted dose curve at least 0.9, where 1 is the maximum; inactive = score below 0.9.

Assays:
Conditions in all cases: mRNA level, 48 h; actives raise or lower the signal
[1] = read-out: JUN Transcription Factor, JUN (gene 3725); experiment: LTEA_HepaRG_JUN: Life Technologies and Expression Analysis (LTEA) Assay for JUN Transcription Factor using HepaRG (AID 2283513)
How it was run: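 Differentiated HepaRG cells were exposed to chemicals for 48 h in serum-free induction medium, 8 concentrations from 100 uM in half-log steps, 0.5% DMSO vehicle, in duplicate. JUN mRNA was quantified by TaqMan qRT-PCR, normalized to ACTB, GAPDH, POLR2A.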

[2] = read-out: Lipase C (LIPC), LIPC (gene 3990); experiment: LTEA_HepaRG_LIPC: Life Technologies and Expression Analysis (LTEA) Assay for Lipase C (LIPC) using HepaRG (AID 2283514)
How it was run: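 Differentiated human HepaRG cells in serum-free induction medium were exposed in duplicate for 48 h to eight concentrations (top 100 uM, half-log steps, 0.5% DMSO). LIPC mRNA was quantified by TaqMan qRT-PCR, normalized to ACTB, GAPDH and POLR2A, with bidirectional fitting versus DMSO.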

[3] = read-out: Lipoprotein lipase (LPL), LPL (gene 4023); experiment: LTEA_HepaRG_LPL: Life Technologies and Expression Analysis (LTEA) Assay for Lipoprotein lipase (LPL) using HepaRG (AID 2283515)
How it was run: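 Differentiated human HepaRG cells in serum-free induction medium were exposed in duplicate for 48 h to eight half-log concentrations (top 100 uM) in 0.5% DMSO. LPL mRNA was quantified by TaqMan qRT-PCR, normalized to ACTB, GAPDH and POLR2A.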

[4] = read-out: MicroRNA 122 (MIR122), gene 406906; experiment: LTEA_HepaRG_MIR122: Life Technologies and Expression Analysis (LTEA) Assay for MicroRNA 122 (MIR122) using HepaRG (AID 2283516); note: the transcript read is the microRNA miR-122
How it was run: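 Differentiated human HepaRG cells were exposed 48 h in serum-free induction medium to eight half-log concentrations (top 100 uM, 0.5% DMSO). Transcript level was measured by TaqMan qRT-PCR, normalized to ACTB, GAPDH and POLR2A, and fitted bidirectionally versus DMSO.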

[5] = read-out: matrix metalloproteinase-10 (MMP10), MMP10 (gene 4319); experiment: LTEA_HepaRG_MMP10: Life Technologies and Expression Analysis (LTEA) Assay for matrix metalloproteinase-10 (MMP10) using HepaRG (AID 2283517)
How it was run: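 HepaRG, collagen I, ~100,000 cells/well; serum-free induction medium; 48 h exposure, duplicate, 8-pt half-log to 100 uM, 0.5% DMSO. Readout: TaqMan qRT-PCR, normalized to ACTB/GAPDH/POLR2A; bidirectional fit vs DMSO.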

MYC, MYC (gene 4609) = experiment: LTEA_HepaRG_MYC: Life Technologies and Expression Analysis (LTEA) Assay for MYC using HepaRG (AID 2283518)
How it was run: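 Expression changes were scored by TaqMan qRT-PCR with ACTB, GAPDH and POLR2A normalization. Cultures in serum-free induction medium received duplicate 8-point concentration series, highest 100 uM, for 48 h; DMSO (0.5%) served as baseline.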

[6] = read-out: matrix metalloproteinase-3 (MMP3), MMP3 (gene 4314); experiment: LTEA_HepaRG_MMP3: Life Technologies and Expression Analysis (LTEA) Assay for matrix metalloproteinase-3 (MMP3) using HepaRG (AID 2283519)
How it was run: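 Differentiated human HepaRG cells, plated 48 h on collagen I, were exposed in duplicate for 48 h in serum-free induction medium to eight half-log concentrations up to 100 uM in 0.5% DMSO. MMP3 mRNA was quantified by TaqMan qRT-PCR, normalised to ACTB, GAPDH and POLR2A.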

[7] = read-out: Paternally Expressed 10 (PEG10), PEG10 (gene 23089); experiment: LTEA_HepaRG_PEG10: Life Technologies and Expression Analysis (LTEA) Assay for Paternally Expressed 10 (PEG10) using HepaRG (AID 2283520)
How it was run: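 Differentiated HepaRG cells, plated 48 h then switched to serum-free induction medium, were exposed in duplicate for 48 h to eight half-log concentrations topping at 100 uM in 0.5% DMSO. PEG10 mRNA was quantified by TaqMan qRT-PCR, normalised to ACTB, GAPDH and POLR2A.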

[8] = read-out: Protein phosphatase 2A (PPP2R4), PTPA (gene 5524); experiment: LTEA_HepaRG_PPP2R4: Life Technologies and Expression Analysis (LTEA) Assay for Protein phosphatase 2A (PPP2R4) using HepaRG (AID 2283522)
How it was run: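 Differentiated HepaRG cells in serum-free induction medium were exposed in duplicate for 48 h to eight concentrations, top 100 uM with half-log dilutions, in 0.5% DMSO. PPP2R4 mRNA was quantified by TaqMan qRT-PCR, normalized to ACTB, GAPDH and POLR2A.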

[9] = read-out: Phosphatase and tensin (PTEN), PTEN (gene 5728); experiment: LTEA_HepaRG_PTEN: Life Technologies and Expression Analysis (LTEA) Assay for Phosphatase and tensin (PTEN) using HepaRG (AID 2283523)
How it was run: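 Differentiated human HepaRG cells, plated 48 h then switched to serum-free induction medium, were exposed in duplicate for 48 h to eight half-log concentrations up to 100 uM in 0.5% DMSO. PTEN mRNA measured by TaqMan qRT-PCR, normalized to ACTB/GAPDH/POLR2A, bidirectional fit versus DMSO.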

[10] = read-out: solute carrier (SLC22A1), SLC22A1 (gene 6580); experiment: LTEA_HepaRG_SLC22A1: Life Technologies and Expression Analysis (LTEA) Assay for solute carrier (SLC22A1) using HepaRG (AID 2283524)
How it was run: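 Human HepaRG cells were plated 48 h, switched to serum-free induction medium, then exposed in duplicate for 48 h to 8-point half-log series from 100 uM in 0.5% DMSO. SLC22A1 mRNA measured by qRT-PCR, normalized to ACTB/GAPDH/POLR2A, fitted bidirectionally versus DMSO.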

[11] = read-out: Pyruvate Dehydrogenase Kinase 4 (PDK4), PDK4 (gene 5166); experiment: LTEA_HepaRG_PDK4: Life Technologies and Expression Analysis (LTEA) Assay for Pyruvate Dehydrogenase Kinase 4 (PDK4) using HepaRG (AID 2283525)
How it was run: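 Differentiated human HepaRG cells, pre-cultured 48 h, were exposed in duplicate for 48 h in serum-free induction medium to eight half-log concentrations up to 100 uM in 0.5% DMSO. PDK4 mRNA was quantified by qRT-PCR, normalized to ACTB, GAPDH and POLR2A, bidirectional fitting versus DMSO.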

[12] = read-out: NAD(P)H dehydrogenase [quinone] 1 (NQO1), NQO1 (gene 1728); experiment: LTEA_HepaRG_NQO1: Life Technologies and Expression Analysis (LTEA) Assay for NAD(P)H dehydrogenase [quinone] 1 (NQO1) using HepaRG (AID 2283526)
How it was run: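 Differentiated HepaRG cells, plated 48 h and then switched to serum-free induction medium, were exposed in duplicate for 48 h to 8-point half-log concentrations up to 100 uM in 0.5% DMSO. mRNA measured by qRT-PCR, normalized to ACTB, GAPDH, POLR2A; bidirectional fit versus DMSO.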

[13] = read-out: Nuclear factor erythroid 2-related factor 2 (Homo sapiens) (UniProt Q16236); experiment: LTEA_HepaRG_NFE2L2: Life Technologies and Expression Analysis (LTEA) Assay for Nuclear factor erythroid 2-related factor 2 (NFE2L2) Transcription Factor using HepaRG (AID 2283527);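 note: TaqMan qRT-PCR transcript level normalised to ACTB GAPDH and POLR2A housekeeping genes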
How it was run: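 Differentiated human HepaRG cells in serum-free induction medium were exposed for 48 h to eight concentrations (top 100 uM, half-log dilutions, 0.5% DMSO), in duplicate. NFE2L2 mRNA was quantified by TaqMan qRT-PCR, normalized to ACTB, GAPDH and POLR2A, with bidirectional fitting versus DMSO.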

[14] = read-out: succinate dehydrogenase complex iron sulfur subunit B (SDHB), SDHB (gene 6390); experiment: LTEA_HepaRG_SDHB: Life Technologies and Expression Analysis (LTEA) Assay for succinate dehydrogenase complex iron sulfur subunit B (SDHB) using HepaRG (AID 2283528)
How it was run: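 A human HepaRG culture in serum-free induction medium received test chemicals for 48 h over an eight-point range capped at 100 uM. SDHB expression change was quantified by qRT-PCR.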

[15] = read-out: Signal transducer and activator of transcription 3 (Homo sapiens) (UniProt P40763); experiment: LTEA_HepaRG_STAT3: Life Technologies and Expression Analysis (LTEA) Assay for Signal transducer and activator of transcription (STAT3) using HepaRG (AID 2283529)
How it was run: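 Differentiated human HepaRG cells in serum-free induction medium were exposed in duplicate for 48 h to eight half-log concentrations up to 100 uM in 0.5% DMSO. STAT3 mRNA was quantified by TaqMan qRT-PCR, normalized to ACTB, GAPDH and POLR2A, and fitted bidirectionally against DMSO.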

[16] = read-out: solute carrier (SLCO1B1), SLCO1B1 (gene 10599); experiment: LTEA_HepaRG_SLCO1B1: Life Technologies and Expression Analysis (LTEA) Assay for solute carrier (SLCO1B1) using HepaRG (AID 2283530)
How it was run: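 Human HepaRG cultures treated for 48 h with an eight-concentration half-log series topping at 100 uM; SLCO1B1 measured by qRT-PCR and fitted bidirectionally relative to DMSO.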

[17] = read-out: sulfotransferase 2A1 (SULT2A1), SULT2A1 (gene 6822); experiment: LTEA_HepaRG_SULT2A1: Life Technologies and Expression Analysis (LTEA) Assay for sulfotransferase 2A1 (SULT2A1) using HepaRG (AID 2283531)
How it was run: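 Gene-expression endpoint in a human liver cell line: SULT2A1 mRNA change after 48 h chemical treatment, curves fitted in both directions relative to 0.5% DMSO vehicle. Concentrations spanned eight half-log steps from 100 uM.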

[18] = read-out: Transforming Growth Factor (TGFA), TGFA (gene 7039); experiment: LTEA_HepaRG_TGFA: Life Technologies and Expression Analysis (LTEA) Assay for Transforming Growth Factor (TGFA) using HepaRG (AID 2283532)
How it was run: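 Differentiated human HepaRG cells, plated 48 h then switched to serum-free induction medium, were exposed in duplicate for 48 h to 8-point half-log series from 100 uM in 0.5% DMSO. TGFA mRNA measured by qRT-PCR, normalized to ACTB/GAPDH/POLR2A, bidirectional fit versus DMSO.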

[19] = read-out: Nuclear factor NF-kappa-B p105 subunit (Homo sapiens) (UniProt P19838); experiment: LTEA_HepaRG_NFKB1: Life Technologies and Expression Analysis (LTEA) Assay for Nuclear Factor Kappa B Subunit 1 (NFKB1) using HepaRG (AID 2283521);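 note: TaqMan qRT-PCR transcript normalised to ACTB GAPDH and POLR2A housekeeping genes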
How it was run: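 Human HepaRG cells receive eight half-log concentrations, highest 100 uM, for 48 h. NFKB1 expression is then quantified by qRT-PCR and analysed for up- or down-regulation relative to 0.5% DMSO vehicle.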

Measured: outcome

Nuclear factor erythroid 2-related factor 2 (Homo sapiens), sequence (Q16236 whole entry, looked up): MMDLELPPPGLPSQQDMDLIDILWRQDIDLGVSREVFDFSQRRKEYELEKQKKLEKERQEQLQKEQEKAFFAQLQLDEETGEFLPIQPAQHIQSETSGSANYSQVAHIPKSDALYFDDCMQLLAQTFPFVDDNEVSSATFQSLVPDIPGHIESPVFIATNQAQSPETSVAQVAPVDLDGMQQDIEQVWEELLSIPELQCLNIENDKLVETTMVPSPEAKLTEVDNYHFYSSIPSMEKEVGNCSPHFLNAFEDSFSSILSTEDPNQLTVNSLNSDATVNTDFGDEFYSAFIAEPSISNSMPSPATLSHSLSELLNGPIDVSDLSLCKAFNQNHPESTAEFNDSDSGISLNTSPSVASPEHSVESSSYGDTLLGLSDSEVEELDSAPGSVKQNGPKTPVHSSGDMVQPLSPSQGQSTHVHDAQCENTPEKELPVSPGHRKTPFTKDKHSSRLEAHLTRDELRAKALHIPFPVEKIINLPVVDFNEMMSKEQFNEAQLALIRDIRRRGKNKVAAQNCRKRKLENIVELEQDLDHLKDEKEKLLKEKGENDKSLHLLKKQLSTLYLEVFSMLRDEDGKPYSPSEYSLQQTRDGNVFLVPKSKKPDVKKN
Signal transducer and activator of transcription 3 (Homo sapiens), sequence (P40763 whole entry, looked up): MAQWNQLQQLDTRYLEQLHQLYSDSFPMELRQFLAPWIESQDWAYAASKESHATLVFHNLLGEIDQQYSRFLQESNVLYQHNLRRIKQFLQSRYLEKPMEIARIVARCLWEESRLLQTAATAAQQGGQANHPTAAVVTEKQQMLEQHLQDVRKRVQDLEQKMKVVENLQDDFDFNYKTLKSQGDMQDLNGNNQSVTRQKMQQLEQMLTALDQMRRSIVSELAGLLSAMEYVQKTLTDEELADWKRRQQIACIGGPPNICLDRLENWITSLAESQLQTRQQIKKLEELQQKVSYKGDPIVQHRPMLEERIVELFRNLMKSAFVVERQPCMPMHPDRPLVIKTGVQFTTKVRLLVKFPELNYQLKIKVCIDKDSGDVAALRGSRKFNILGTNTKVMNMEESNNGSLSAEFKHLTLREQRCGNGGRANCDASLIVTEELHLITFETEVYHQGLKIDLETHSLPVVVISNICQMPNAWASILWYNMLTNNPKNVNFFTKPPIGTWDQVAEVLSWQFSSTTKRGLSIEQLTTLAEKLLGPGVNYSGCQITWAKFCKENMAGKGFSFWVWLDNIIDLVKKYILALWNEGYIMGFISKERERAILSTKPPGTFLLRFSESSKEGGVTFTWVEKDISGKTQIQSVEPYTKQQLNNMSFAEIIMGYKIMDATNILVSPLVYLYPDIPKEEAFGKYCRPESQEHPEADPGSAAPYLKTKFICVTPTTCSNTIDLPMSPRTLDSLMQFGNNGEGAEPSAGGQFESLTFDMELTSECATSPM
Nuclear factor NF-kappa-B p105 subunit (Homo sapiens), sequence (P19838 whole entry, looked up): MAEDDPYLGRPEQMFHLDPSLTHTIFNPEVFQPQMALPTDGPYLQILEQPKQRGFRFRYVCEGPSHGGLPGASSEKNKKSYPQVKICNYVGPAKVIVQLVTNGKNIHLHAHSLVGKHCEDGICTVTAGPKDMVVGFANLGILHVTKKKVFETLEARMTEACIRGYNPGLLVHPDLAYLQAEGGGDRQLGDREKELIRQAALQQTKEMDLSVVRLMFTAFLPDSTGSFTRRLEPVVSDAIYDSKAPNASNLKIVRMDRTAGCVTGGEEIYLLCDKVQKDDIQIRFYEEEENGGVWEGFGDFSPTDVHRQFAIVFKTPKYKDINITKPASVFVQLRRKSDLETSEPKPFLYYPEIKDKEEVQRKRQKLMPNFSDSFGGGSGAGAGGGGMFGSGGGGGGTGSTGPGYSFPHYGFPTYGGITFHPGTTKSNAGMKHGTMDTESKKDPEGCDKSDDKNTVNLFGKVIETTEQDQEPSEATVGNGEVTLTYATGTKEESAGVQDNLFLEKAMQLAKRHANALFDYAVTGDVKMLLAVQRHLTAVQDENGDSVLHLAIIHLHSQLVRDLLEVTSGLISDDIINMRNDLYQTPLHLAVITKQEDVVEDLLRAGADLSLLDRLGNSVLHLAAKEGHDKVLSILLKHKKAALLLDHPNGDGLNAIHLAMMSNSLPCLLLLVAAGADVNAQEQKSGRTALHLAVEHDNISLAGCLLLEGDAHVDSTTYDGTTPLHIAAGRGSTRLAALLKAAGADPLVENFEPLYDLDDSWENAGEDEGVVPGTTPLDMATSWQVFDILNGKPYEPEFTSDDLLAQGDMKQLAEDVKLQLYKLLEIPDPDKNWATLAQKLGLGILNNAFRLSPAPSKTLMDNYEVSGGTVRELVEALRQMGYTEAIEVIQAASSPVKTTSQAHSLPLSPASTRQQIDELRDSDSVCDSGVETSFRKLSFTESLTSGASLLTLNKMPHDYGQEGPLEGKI

CCC(C)(C)C(=O)O[C@H]1C[C@@H](C)C=C2C=C[C@H](C)[C@H](CC[C@@H]3C[C@@H](O)CC(=O)O3)[C@H]21
not listed: [19]
inactive: all other assays above

CCOCCO
not listed: [6]
inactive: all other assays above

CNCc1ccc(NC(=O)c2c[nH]c3c2C(=O)CCC3)cc1
not listed: [6]
inactive: all other assays above
